{"source": "PubChem BioAssay (Tox21)", "note": "Records with an inconclusive call do not appear. Values without a mark were called inactive. The source made the active and inactive calls. The call rests on the fitted dose curve; in most records, active means well fitted inhibition curve with a large enough effect in the repeat runs; inconclusive means weak or mixed curves; inactive means no such curve, though single readings can be large or run the other way. On the % scale 0 is the no-effect control and ±100 the full control effect; potency means the concentration at half of the fitted maximal effect."}
{"biological_target": "Estrogen receptor (Homo sapiens) (UniProt P03372)", "sequence (P03372 whole entry, looked up)": "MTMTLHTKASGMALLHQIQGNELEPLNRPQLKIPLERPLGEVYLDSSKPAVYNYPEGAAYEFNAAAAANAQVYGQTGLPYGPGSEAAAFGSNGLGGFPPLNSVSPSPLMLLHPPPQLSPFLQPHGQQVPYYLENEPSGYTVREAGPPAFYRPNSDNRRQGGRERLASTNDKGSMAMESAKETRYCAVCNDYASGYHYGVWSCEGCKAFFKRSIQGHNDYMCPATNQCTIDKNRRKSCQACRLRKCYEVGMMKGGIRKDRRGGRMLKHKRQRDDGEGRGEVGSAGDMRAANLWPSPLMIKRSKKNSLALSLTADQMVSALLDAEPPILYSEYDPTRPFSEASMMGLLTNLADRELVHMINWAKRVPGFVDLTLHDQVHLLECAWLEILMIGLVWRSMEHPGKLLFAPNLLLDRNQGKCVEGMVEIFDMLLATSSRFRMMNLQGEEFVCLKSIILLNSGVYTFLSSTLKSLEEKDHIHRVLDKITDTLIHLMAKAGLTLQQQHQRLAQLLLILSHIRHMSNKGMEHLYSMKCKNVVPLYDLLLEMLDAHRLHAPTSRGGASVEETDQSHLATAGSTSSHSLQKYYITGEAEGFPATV", "test": "qHTS assay to identify small molecule antagonists of the estrogen receptor alpha (ER-alpha) signaling pathway using the BG1 cell line in the presence of 0.1 nM 17-beta-estradiol (AID 1259244); further: nearly all actives have a fitted effect of over 50% in size", "conditions": "VM7Luc4E2 (BG1) ERE-luciferase, antagonist mode, 0.1 nM E2, 22 h; series mostly up to 92.4 µM; activity change, negative = inhibition: at the top concentration", "excerpt": "National Center for Advancing Translational Sciences [NCATS]\nNIH Chemical Genomics Center [NCGC]\nU.S. Environmental Protection Agency [EPA]\nNational Institutes of Environmental Health Sciences [NIEHS]\nNational Toxicology Program [NTP]\nU.S. Food and Drug Administration [FDA]\nEstrogen receptor (ER), a member of the nuclear hormone receptor plays an important role in development, metabolic homeostasis and reproduction. Two subtypes of ER, ER-alpha and ER-beta, have similar expression patterns with some uniqueness in both types. Endocrine disrupting chemicals (EDCs) and their interactions with steroid hormone receptors like ER causes disruption of normal endocrine function. Therefore, it is important to understand the effect of environmental chemicals in ER signaling pathway. For identifying ER antagonists, VM7Luc4E2 cell line was used to screen against Tox21 compound libraries.\nVM7Luc4E2 cell line (provided by Denison MS, University of California) endogenously express full-length ER-alpha and is stably transfected with a plasmid containing four estrogen responsive elements (ERE) upstream of a luciferase reporter gene. The current screening for identification of ER-alpha inhibitors against Tox21 compound libraries used lower concentration (0.1 nM) of 17beta-Estradiol as a stimulator.\nTox21 Assay Protocol Summary:\nVM7Luc4E2 cells were cultured in phenol red free assay medium containing 10% charcoal stripped FBS for 5 days prior to the assay. The cells were dispensed at 4,000 cells/well in 4 uL of assay medium into white wall/solid-bottom 1536-well plates (Corning Life Sciences, Corning, NY) using a Multidrop Combi (ThermoFisher Scientific, Waltham, MA) dispenser. After the assay plates were incubated at 37C and 5% CO2 for 24 hr, 23 nL of compounds dissolved in DMSO, positive controls or DMSO only was transferred to the assay plates by a Pintool station (Kalypsys, San Diego, CA). The transfer of compounds was followed by the addition of 1 uL of 0.1 nM (final concentration) agonist (17beta-Estradiol)/assay medium using a Flying Reagent Dispenser (FRD, Aurora Discovery, San Diego, CA). The plates were incubated at 37C and 5% CO2 for 22 hr. For luciferase reporter gene assay, 4 uL of ONE-Glo reagent (Promega Corporation, Madison, WI) was added to each well using the FRD and after 30 min incubation at room temperature luminescence intensity was measured using ViewLux plate reader (PerkinElmer, Shelton, CT)."}
{"compound": "Cc1c(C)c2c(c(C)c1O)CC[C@@](C)(CCC[C@H](C)CCC[C@H](C)CCCC(C)C)O2", "activity change, negative = inhibition": "9.29%"}
{"compound": "FC(F)(F)c1cccc(Cl)c1", "activity change, negative = inhibition": "11.5%"}
{"compound": "CCCCCc1ccc(Cl)cc1", "activity change, negative = inhibition": "-2.55%"}
{"compound": "CCN(CC)C(=O)c1cc(S(=O)(=O)Cc2ccccc2)c(N2CCC(c3ccccc3)CC2)cc1N(CC)CCN(C)C", "activity change, negative = inhibition": "-19.5% [at 42.5 µM]"}
{"compound": "Fc1ccc(C(c2ccc(F)cc2)N2CCNCC2)cc1", "activity change, negative = inhibition": "1.6% [at 42.5 µM]"}
{"compound": "C[Si](Cl)(c1ccccc1)c1ccccc1", "activity change, negative = inhibition": "0%"}
{"compound": "OC12N=C(c3ccccc3)SC1Cc1cc(Cl)ccc12", "note": "(stereo not given)", "activity change, negative = inhibition": "-0.976%"}
{"compound": "O=[N+]([O-])c1cccc(C(F)(F)F)c1", "activity change, negative = inhibition": "12.7%"}
{"compound": "Cc1cc(-c2ccc(N=Nc3cc(S(=O)(=O)O)c4ccccc4c3N)c(C)c2)ccc1N=Nc1cc(S(=O)(=O)O)c2ccccc2c1N", "Potency": "7.74 µM (active)"}
{"compound": "CC(CO)Oc1ccccc1", "note": "(stereo not given)", "activity change, negative = inhibition": "17.3%"}
{"compound": "[Cu+]", "activity change, negative = inhibition": "1.86%"}
{"compound": "O=C(O)c1cc(O)c2ccccc2c1O", "Potency": "27.3 µM (active)"}
{"compound": "CCCC[P+](C)(CCCC)CCCC", "activity change, negative = inhibition": "2.14%"}
{"compound": "CCC(COC(=O)CCS)(COC(=O)CCS)COC(=O)CCS", "activity change, negative = inhibition": "-3.61%"}
{"compound": "CCN(CCN)c1cccc(C)c1", "Potency": "inactive"}
{"compound": "CCCCOC(=O)CO", "activity change, negative = inhibition": "-9.39%"}
{"compound": "CCCCCCCCCCC[C@@H](C[C@@H]1OC(=O)[C@H]1CCCCCC)OC(=O)[C@H](CC(C)C)NC=O", "activity change, negative = inhibition": "8.11% [at 42.5 µM]"}
{"compound": "CCCCC/C=C\\C/C=C\\CCCCCCCC(=O)O", "Potency": "inactive"}
{"compound": "CC(C)(c1cc(Br)c(OCC(Br)CBr)c(Br)c1)c1cc(Br)c(OCC(Br)CBr)c(Br)c1", "note": "(stereo not given)", "activity change, negative = inhibition": "14.9% [at 42.5 µM]"}
{"compound": "CCCCC(CC)COC(=O)CCCCC(=O)OCc1ccccc1", "note": "(stereo not given)", "activity change, negative = inhibition": "-10.7%"}
{"compound": "CC(C)NC[C@@H](O)COc1ccc(CC(N)=O)cc1", "activity change, negative = inhibition": "-1.63% [at 42.5 µM]"}
{"compound": "C=CC(C)(CCC=C(C)C)OC=O", "note": "(stereo not given)", "activity change, negative = inhibition": "-2.43%"}
{"compound": "Cc1cc(C(C)(C)C)c(O)c(C)c1Cn1c(=O)n(Cc2c(C)cc(C(C)(C)C)c(O)c2C)c(=O)n(Cc2c(C)cc(C(C)(C)C)c(O)c2C)c1=O", "activity change, negative = inhibition": "10.7%"}
{"compound": "COc1ccc2c(c1)c(CC(=O)OC/C=C(\\C)CC/C=C(\\C)CCC=C(C)C)c(C)n2C(=O)c1ccc(Cl)cc1", "activity change, negative = inhibition": "5.29% [at 42.5 µM]"}
{"compound": "CC1=CCC(=C(C)C)CC1", "activity change, negative = inhibition": "1.25%"}
{"compound": "O=C(Nc1ccc2c(O)c(N=Nc3ccc(N=Nc4ccc(S(=O)(=O)O)cc4)cc3)c(S(=O)(=O)O)cc2c1)c1ccccc1", "Potency": "27.3 µM (active)"}
{"compound": "CC(C)(C)c1csc(-c2cc3cc(OCc4ccccc4CC(=O)O)ccc3o2)n1", "activity change, negative = inhibition": "-10.3%"}
{"compound": "CC1(C)CC(O)CC(C)(C)N1", "activity change, negative = inhibition": "-8.24%"}
{"compound": "CCCc1ccc(OCC(=O)N2CCN(C(=O)COc3ccc(CCC)cc3OC)CC2)c(OC)c1", "Potency": "29.8 µM (active)"}
{"compound": "O=c1[nH]c(=O)n([C@H]2C[C@H](O)[C@@H](CO)O2)cc1F", "activity change, negative = inhibition": "-27.2% [at 42.5 µM]"}
{"compound": "CN1CCCCC1CCN1c2ccccc2Sc2ccc(S(C)=O)cc21", "note": "(stereo not given)", "activity change, negative = inhibition": "0.0267% [at 42.5 µM]"}
{"compound": "CC(C)CCCCCOC(=O)CCS", "activity change, negative = inhibition": "-0.235%"}
{"compound": "CC(=O)CC(=O)Nc1ccc(S(=O)(=O)O)cc1", "activity change, negative = inhibition": "3.74%"}
{"compound": "COC(=O)c1ccccc1OC", "activity change, negative = inhibition": "1.66%"}
{"compound": "Cc1ccc(C(C)C)cc2c(C)ccc1-2", "activity change, negative = inhibition": "3.72% [at 42.5 µM]"}
{"compound": "CC(CCc1ccccc1)NCC(O)c1ccc(O)c(C(N)=O)c1", "note": "(stereo not given)", "activity change, negative = inhibition": "-8.74%"}
{"compound": "COc1cc(/C=C/c2ccccc2)oc(=O)c1", "activity change, negative = inhibition": "-9.76%"}
{"compound": "O=C(O)c1ccc2cc(C(=O)O)ccc2c1", "activity change, negative = inhibition": "8.26%"}
{"compound": "CCCCC(CC)CN1CN(CC(CC)CCCC)CC(C)(N)C1", "note": "(stereo not given)", "activity change, negative = inhibition": "11.2% [at 42.5 µM]"}
{"compound": "CC1=Nc2ccccc2C1(C)C", "activity change, negative = inhibition": "30.3%"}
